Activity calls are given as the source filed them. Unless noted, how the calls were made is not given here.
Legend:
[1] = compounds binding Alexa647 anti-His antibody – biochemical, small-molecule microarray, 635 nm fluorescence, artefact control for SMM control protein annotation, primary screen (AID 1128); conditions: higher = more signal;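 further: score merges feature fluorescence with signal-to-noise for each printed compound spot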
[2] = tested on: Human papillomavirus type 1a E7 protein (residues 1-88); assay: HPV1a E7 small-molecule binders, primary screen, biochemical, small-molecule microarray, residues 1-88, 635 nm (AID 1129); conditions: small-molecule microarray binding, fluorescence 635 nm; higher = more signal
[3] = molecular target: Focal adhesion kinase 1 (Homo sapiens) (UniProt Q05397); assay: PTK2 protein binding on printed compound slides – biochemical, small-molecule microarray, 635/667 nm fluorescence, BSA, DTT, primary screen (AID 1130); conditions: 635 nm fluorescence, higher = more signal;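 further: composite of spot emission at 667 nm and signal to noise over triplicate slides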
Focal adhesion kinase 1 (Homo sapiens), sequence (Q05397 whole entry, looked up): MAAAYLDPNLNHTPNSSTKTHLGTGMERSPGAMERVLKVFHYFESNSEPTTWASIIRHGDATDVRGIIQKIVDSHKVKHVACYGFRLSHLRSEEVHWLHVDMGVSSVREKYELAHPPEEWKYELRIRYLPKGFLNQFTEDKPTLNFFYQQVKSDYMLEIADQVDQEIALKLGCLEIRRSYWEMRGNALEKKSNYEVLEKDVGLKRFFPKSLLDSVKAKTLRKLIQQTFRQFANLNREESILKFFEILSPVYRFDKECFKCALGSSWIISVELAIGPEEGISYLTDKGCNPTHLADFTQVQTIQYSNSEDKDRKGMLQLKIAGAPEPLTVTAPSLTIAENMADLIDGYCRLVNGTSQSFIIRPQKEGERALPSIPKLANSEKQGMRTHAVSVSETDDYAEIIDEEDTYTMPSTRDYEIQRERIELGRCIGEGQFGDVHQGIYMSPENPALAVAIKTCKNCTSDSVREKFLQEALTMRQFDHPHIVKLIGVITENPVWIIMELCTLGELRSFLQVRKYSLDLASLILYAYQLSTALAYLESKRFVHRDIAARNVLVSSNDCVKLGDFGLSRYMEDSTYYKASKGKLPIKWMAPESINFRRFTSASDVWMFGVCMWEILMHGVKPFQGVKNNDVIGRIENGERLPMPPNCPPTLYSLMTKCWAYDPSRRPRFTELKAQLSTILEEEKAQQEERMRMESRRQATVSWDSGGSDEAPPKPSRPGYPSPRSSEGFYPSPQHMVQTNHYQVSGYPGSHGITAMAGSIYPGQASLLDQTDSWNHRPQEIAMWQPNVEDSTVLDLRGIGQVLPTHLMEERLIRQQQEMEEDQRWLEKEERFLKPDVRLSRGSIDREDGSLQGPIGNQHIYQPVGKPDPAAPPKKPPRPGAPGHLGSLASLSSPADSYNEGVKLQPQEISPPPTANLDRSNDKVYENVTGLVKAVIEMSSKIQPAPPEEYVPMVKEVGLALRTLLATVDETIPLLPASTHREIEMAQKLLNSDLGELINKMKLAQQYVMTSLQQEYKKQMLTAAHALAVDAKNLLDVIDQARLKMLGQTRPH

[4] = tested on: Fibrinogen (Alexa647-labelled); assay: Alexa647-fibrinogen binding to printed small molecules – biochemical, small-molecule microarray, 635/667 nm fluorescence, artefact control for SMM control-protein annotation, profiling panel (AID 1131); conditions: fibrinogen-A647 binding fluorescence, higher = more signal;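 further: z-score merges 667 nm fluorescence with per-spot signal-to-noise over triplicate slides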
[5] = molecular target: Follistatin (Homo sapiens) (UniProt P19883); assay: FST protein binding to printed compounds – biochemical, small-molecule microarray, 635/667 nm fluorescence, primary screen (AID 1132); conditions: 635 nm fluorescence, higher = more signal
Follistatin (Homo sapiens), sequence (P19883 whole entry, looked up): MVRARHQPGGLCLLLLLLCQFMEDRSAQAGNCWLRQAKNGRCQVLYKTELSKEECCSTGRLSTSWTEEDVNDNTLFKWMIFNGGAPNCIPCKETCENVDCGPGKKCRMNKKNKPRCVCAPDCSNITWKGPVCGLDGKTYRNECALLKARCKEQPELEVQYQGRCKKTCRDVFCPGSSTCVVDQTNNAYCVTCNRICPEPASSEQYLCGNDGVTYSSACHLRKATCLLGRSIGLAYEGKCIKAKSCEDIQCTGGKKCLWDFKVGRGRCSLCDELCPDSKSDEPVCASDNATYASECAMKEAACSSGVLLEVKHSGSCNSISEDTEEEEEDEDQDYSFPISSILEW

[6] = molecular target: Fibroblast growth factor 2 (Homo sapiens) (UniProt P09038); assay: basic fibroblast growth factor binding to printed compounds – biochemical, small-molecule microarray, 635/667 nm fluorescence, primary screen (AID 1133); conditions: FGF2, fluorescence 635/667, higher = more signal
Fibroblast growth factor 2 (Homo sapiens), sequence (P09038 whole entry, looked up): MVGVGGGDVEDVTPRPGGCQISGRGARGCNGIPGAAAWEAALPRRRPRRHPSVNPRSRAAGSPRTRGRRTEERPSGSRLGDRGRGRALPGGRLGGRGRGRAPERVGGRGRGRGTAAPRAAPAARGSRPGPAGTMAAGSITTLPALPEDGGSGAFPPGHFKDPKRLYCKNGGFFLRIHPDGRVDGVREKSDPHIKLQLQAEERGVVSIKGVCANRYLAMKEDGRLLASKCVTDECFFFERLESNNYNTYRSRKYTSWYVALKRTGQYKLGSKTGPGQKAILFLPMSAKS

[7] = JC-1 mitochondrial potential readout, lung cancer cells – cell-based, A549, JC-1 fluorescence, basal, 24 h, 100 nL, profiling panel (AID 1138); conditions: higher = more signal;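 further: A549 lung adenocarcinoma cells under basal conditions with no added stimulus; test concentration not given here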
Lefty1 = Lefty1 protein binding to printed compounds – biochemical, small-molecule microarray, 635/667 nm fluorescence, primary screen (AID 1139); conditions: fluorescence 635/667, higher = more signal
[8] = tested on: wheat germ agglutinin (Triticum aestivum), Alexa647-labelled; assay: Alexa647-WGA lectin binding to printed small molecules – biochemical, small-molecule microarray, 635/667 nm fluorescence, artefact control for SMM control-protein annotation, profiling panel (AID 1140); conditions: WGA-A647 binding, 635 nm fluorescence, higher = more signal;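 further: score merges 667 nm feature emission with signal to noise over triplicate slides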
[9] = molecular target: Luciferin 4-monooxygenase (Photinus pyralis) (UniProt P08659); assay: inhibition of purified Photinus pyralis luciferase – biochemical, luminescence, purified enzyme, 2006 set, primary screen (AID 1141); conditions: purified firefly luciferase, SteadyGlo luminescence, 30 min; higher = more signal, called active from +8 up or from −8 down;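 further: cell-free assay with purified firefly luciferase at 100 ng per well in PBS; test concentration not given here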
Luciferin 4-monooxygenase (Photinus pyralis), sequence (P08659 whole entry, looked up): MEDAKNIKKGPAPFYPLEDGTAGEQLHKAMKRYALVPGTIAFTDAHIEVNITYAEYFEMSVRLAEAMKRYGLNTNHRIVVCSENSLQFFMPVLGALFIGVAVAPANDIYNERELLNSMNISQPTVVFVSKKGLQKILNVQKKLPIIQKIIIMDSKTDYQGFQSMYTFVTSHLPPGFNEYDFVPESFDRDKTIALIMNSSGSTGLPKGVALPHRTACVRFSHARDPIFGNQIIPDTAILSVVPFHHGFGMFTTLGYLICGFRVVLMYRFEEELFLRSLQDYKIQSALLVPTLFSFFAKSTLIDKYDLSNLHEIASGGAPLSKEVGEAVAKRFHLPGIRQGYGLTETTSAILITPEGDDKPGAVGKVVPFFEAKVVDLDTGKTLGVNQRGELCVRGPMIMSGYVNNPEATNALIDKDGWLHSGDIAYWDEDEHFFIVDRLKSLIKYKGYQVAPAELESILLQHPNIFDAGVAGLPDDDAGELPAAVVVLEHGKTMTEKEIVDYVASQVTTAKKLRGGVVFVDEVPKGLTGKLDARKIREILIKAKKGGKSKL

[10] = tested on: Wnt5a (protein binding on small-molecule microarray); assay: small molecules binding Wnt5a protein – biophysical, small-molecule microarray, 635/667 nm fluorescence, primary screen (AID 1142); conditions: 635 nm fluorescence, higher = more signal;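 further: fluorescence read at 667 nm with signal to noise per printed feature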
[11] = ATP-based viability of Huh7 replicon cells – cell-based, CellTiter-Glo luminescence, basal, 48 h, cytotoxicity control for HCV replication inhibitor project, primary screen (AID 1143); conditions: higher = more signal, called active from +8 up or from −8 down;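 further: Huh7 hepatoma cells carrying a hepatitis C replication reporter with no stimulus; test concentration not given here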
[12] = Pseudomonas biofilm growth suppression – PAO1 strain, BacTiter-Glo luminescence, LB-PBS, primary screen (AID 1144); conditions: P. aeruginosa PAO1 biofilm, 12 h, higher = more signal
[13] = basal CRE-LacZ reporter activity in PC12 – cell-based, unstimulated, primary screen (AID 1145); conditions: no forskolin, luminescence, 4.5 h, higher = more signal, called active from +8 up or from −8 down
[14] = forskolin-driven CRE-LacZ activity in PC12 – cell-based, CRE-LacZ reporter, forskolin-stimulated, primary screen (AID 1146); conditions: luminescence, 4.5 h, higher = more signal, called active from +8 up or from −8 down;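 further: PC12 cells with 6xCRE LacZ reporter stimulated by forskolin 10 µM; beta-galactosidase reporter signal reflecting CREB driven transcription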
[15] = molecular target: Streptavidin (Streptomyces avidinii) (UniProt P22629); assay: compounds binding control protein streptavidin – biophysical, small-molecule microarray, 635/667 nm fluorescence, artefact control for SMM compound annotation, primary screen (AID 1147); conditions: higher = more signal;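 further: signal reflects streptavidin binding to arrayed compounds as a control protein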
Streptavidin (Streptomyces avidinii), sequence (P22629 whole entry, looked up): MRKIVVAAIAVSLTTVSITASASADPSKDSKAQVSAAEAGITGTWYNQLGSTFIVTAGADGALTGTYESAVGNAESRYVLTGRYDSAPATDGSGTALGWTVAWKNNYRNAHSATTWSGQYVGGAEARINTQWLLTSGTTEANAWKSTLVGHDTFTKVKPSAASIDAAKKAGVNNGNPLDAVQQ

[16] = probe aInhba binding on compound microarray – biochemical, small-molecule microarray, 635/667 nm fluorescence, primary screen (AID 1148); conditions: higher = more signal;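 further: score merges 667nm spot fluorescence with signal-to-noise for antibody binding to printed compounds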
Torsin-1A (Homo sapiens) [17] = molecular target: Torsin-1A (Homo sapiens) (UniProt O14656); assay: TOR1A wild-type binding on microarray – cell lysate, small-molecule microarray, lysate, 635/667 nm, primary screen (AID 1149); conditions: COS7 hTOR1A-WT lysate, 635 nm fluorescence, higher = more signal
Torsin-1A (Homo sapiens), sequence (O14656 whole entry, looked up): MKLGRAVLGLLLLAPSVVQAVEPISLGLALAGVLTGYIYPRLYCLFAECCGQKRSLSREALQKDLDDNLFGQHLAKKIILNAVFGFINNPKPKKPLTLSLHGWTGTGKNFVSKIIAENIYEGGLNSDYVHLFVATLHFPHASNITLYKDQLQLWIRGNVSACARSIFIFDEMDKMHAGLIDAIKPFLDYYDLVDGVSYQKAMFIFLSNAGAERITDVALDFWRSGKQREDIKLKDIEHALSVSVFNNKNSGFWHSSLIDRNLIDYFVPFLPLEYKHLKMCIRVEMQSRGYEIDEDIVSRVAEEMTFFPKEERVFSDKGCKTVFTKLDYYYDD

Torsin-1A (Homo sapiens) [18] = molecular target: Torsin-1A (Homo sapiens) (UniProt O14656); assay: torsin A mutant lysate binding on microarrays – cell lysate, small-molecule microarray, COS7 lysate, 635/667 nm fluorescence, primary screen (AID 1150); conditions: COS7 hTOR1A mutant lysate, 635 nm fluorescence, higher = more signal;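 further: score pools 667 nm emission and signal to noise measuring lysate protein binding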
[19] = tested on: Sonic hedgehog protein (Shh); assay: Sonic hedgehog microarray binding compounds – biochemical, small-molecule microarray, 635/667 nm fluorescence, primary screen (AID 1151); conditions: 635 nm fluorescence, higher = more signal;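 further: Shh protein binding to compounds spotted on small-molecule microarray slides; score combines spot fluorescence intensity with signal-to-noise across triplicate slides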

| Compound | composite z-score [1] | composite z-score [2] | composite z-score [3] | composite z-score [4] | composite z-score [5] | composite z-score [6] | z-score [7] | composite z-score (Lefty1) | composite z-score [8] | z-score [9] | composite z-score [10] | z-score [11] | z-score [12] | z-score [13] | z-score [14] | composite z-score [15] | composite z-score [16] | composite z-score (Torsin-1A (Homo sapiens) [17]) | composite z-score (Torsin-1A (Homo sapiens) [18]) | composite z-score [19] |
| --- | --- | --- | --- | --- | --- | --- | --- | --- | --- | --- | --- | --- | --- | --- | --- | --- | --- | --- | --- | --- |
| CC=CC(O)C1C=CC2C(=O)N(c3ccccc3)C(=O)C2N1Nc1ccc([N+](=O)[O-])cc1 (stereo not given) | 1.58 | 0.644 | 0.427 | 0.752 | 0.495 | 0.194 | -0.645 | 0.112 | 0.645 | 1.28 (inactive) | -0.0454 | 0.612 (inactive) | 0.698 (inactive) | -0.415 (inactive) | 0.0268 (inactive) | 0.395 | -0.162 | 0.463 | -0.213 | 0.224 |
| COc1ccc(C#Cc2ccc3c(c2)[C@]2(C(=O)N3)[C@H](C(=O)N3CCc4cc(OC)c(OC)cc4C3)[C@H]3C(=O)O[C@H](c4ccccc4)[C@H](c4ccccc4)N3[C@@H]2c2ccc(O)cc2)cc1 | 1.5 | 1.2 | 0.735 | 0.924 | 0.896 | 0.465 | -1.47 | 0.374 | 0.0376 | -0.716 (inactive) | 0.219 | -0.59 (inactive) | -1.01 (inactive) | -0.141 (inactive) | -1.02 (inactive) | 1.04 | -0.121 | 1.03 | 0.199 | 0.466 |
| COCCCNC(=O)[C@]1(Cc2ccccc2N=[N+]=[N-])N=C(c2ccc(OCCCO)cc2)O[C@@H]1c1ccccc1N=[N+]=[N-] | 2.22 | 1.19 | 0.356 | 0.983 | 0.778 | -0.165 | -0.214 | -0.252 | 0.676 | -3.27 (inactive) | 0.497 | -4.87 (inactive) | 0.524 (inactive) | 0.432 (inactive) | -1.98 (inactive) | 1.25 | -0.0011 | 0.238 | 0.605 | -0.973 |
| COCCOC(=O)N1C(=O)[C@@]2(c3ccccc31)[C@H](c1ccc(OCCO)cc1)N1[C@H](c3ccccc3)[C@H](c3ccccc3)OC(=O)[C@H]1[C@@H]2C(=O)Nc1nc2ccccc2s1 | 1.6 | 1.2 | 0.72 | 0.942 | 1.24 | 1.05 | -2.22 | 0.518 | 0.433 | -2.98 (inactive) | 0.528 | -1.49 (inactive) | -0.58 (inactive) | 0.505 (inactive) | 11.9 (active) | 0.962 | 0.239 | 0.73 | 0.558 | 1.1 |
| CCCCN1CC=CC23O[C@@H]4C=CCOC(=O)[C@@H]4[C@H]2C(=O)N(C(C)CO)[C@@H]3C1=O (stereo not given in full) | -0.461 | -1.01 | -0.243 | -1.32 | -1.55 | -0.588 | -0.414 | -1.56 | -1.02 | -0.313 (inactive) | -0.166 | -0.251 (inactive) | 1.27 (inactive) | -0.488 (inactive) | 0.401 (inactive) | -0.78 | -0.128 | 0.0171 | -0.241 | -0.213 |
| [N-]=[N+]=Nc1ccccc1[C@@H]1OC(c2ccc(OCCCO)cc2)=N[C@]1(CCS(=O)(=O)c1ccccc1)C(=O)NCCN1CCOCC1 | 0.903 | 1.28 | -0.018 | 0.962 | 1.14 | -0.29 | -0.377 | 0.393 | 1.04 | -8.81 (active) | 0.391 | -4.79 (inactive) | -0.124 (inactive) | 0.549 (inactive) | -1.18 (inactive) | 0.637 | 0.109 | 1.13 | 1.15 | -0.252 |
| C=C(COC)/C(=C/C[C@@H](OC(=O)c1ccncc1)c1ccc(OCCO)cc1)c1cnc2ccccc2c1 | 0.866 | 1.13 | 0.0089 | 0.94 | 1.46 | 1.74 | 0.703 | 1.49 | 0.798 | -2.4 (inactive) | 0.884 | -3.25 (inactive) | -1.28 (inactive) | 7.95 (inactive) | 0.34 (inactive) | 2.13 | 0.0419 | 0.77 | 0.327 | 2.09 |
| CCOC(=O)[C@H]1C/C=C/C[C@H](C(=O)OCC)C(=O)O[C@H]2[C@@H](OC)O[C@H](CO)[C@@H](OC(=O)Nc3ccc(OC)cc3)[C@@H]2OC1=O | 1.96 | 1.16 | 0.768 | 0.369 | 1.16 | 0.741 | 2.61 | 0.636 | 0.648 | -2.06 (inactive) | 0.314 | -3.41 (inactive) | 0.29 (inactive) | 0.484 (inactive) | 0.106 (inactive) | 0.355 | 0.134 | 0.494 | 1.64 | 0.733 |
| O=C1NCC(=O)N2[C@@H]1C[C@@H](C(=O)O)[C@H]2c1ccc(O)cc1 | 3.15 | 1.19 | 0.278 | 0.8 | 1.38 | 1.9 | 0.563 | 1.56 | 0.255 | -0.504 (inactive) | 0.27 | -0.286 (inactive) | -0.611 (inactive) | 0.0084 (inactive) | 0.622 (inactive) | 0.237 | 0.0104 | 1.13 | 2.29 | 2.01 |
